The values below come from PubChem BioAssay (EPA / NIEHS).

Molecules are shown by their SMILES. The source made the active and inactive calls. Rule for the calls: active = hit-call score of the fitted dose curve at least 0.9, where 1 is the maximum; inactive = score below 0.9.

The nature of this assay: ATG_M_61_CIS: Attagene CIS-FACTORIAL HepG2 Assay for M61 Transcription Factor (Internal Marker) (AID 2282937). As to conditions: HepG2 Attagene CIS-FACTORIAL M61 internal marker reporter; actives raise or lower the signal. The protocol:
ATG_CIS is a cell-based, multiplexed-readout assay that uses HepG2, a human liver cell line, with measurements taken at 24 hours after chemical dosing in a 24-well plate.ATG_M_61_CIS is one of 52 assay component(s) measured or calculated from the ATG_CIS assay. It is designed to make measurements of mRNA induction, a form of inducible reporter, as detected with fluorescence intensity signals by Reverse transcription polymerase chain reaction (RT-PCR) and Capillary electrophoresis technology.Data from the assay component ATG_M_61_CIS was analyzed into 1 assay endpoint. This assay endpoint, ATG_M_61_CIS, was analyzed with bidirectional fitting relative to DMSO as the negative control and baseline of activity. Using a type of inducible reporter, measures of mRNA for gain or loss-of-signal activity can be used to understand the background control at the transcription factor-level as they relate to the gene . Furthermore, this assay endpoint can be referred to as a secondary readout, because this assay has produced multiple assay endpoints where this one serves a background control function. To generalize the intended target to other relatable targets, this assay endpoint is annotated to the background measurement intended target family, where the subfamily is internal marker.
Human liver HepG2 cells are transiently transfected with multiple reporter transcription units (MRTUs) in 6-well plates using FuGene 6 reagent (Roche; 3 ml FuGene/1 mg DNA). The MRTU constructs are regulated by a cis-regulating element (promoter). […] A major difference between the CIS and TRANS system is that in CIS activities of endogenous TFs are measured, whereas the TRANS assay evaluates changes in activities of exogenous, chimeric NR-Gal4 proteins. […] At the end of 24 hour incubation, total RNA was isolated using TriZol reagent (Invitrogen). The isolated RNA is then reverse-transcribed using oligo(dT) primer and Mo-MLV reverse transcriptase (Invitrogen) with DNAse I (Ambion) treatment for 30 min. The one-tenth of the produced cDNA was amplified by PCR using Taq DNA polymerase (Invitrogen) and two reporter sequence-specific primers. The PCR products were fluorescently labeled by primer extension with 6-arboxyfluorescein (6-FAM) 5'-labeled reporter sequence-specific primer (2 min at 95 C, 20 s at 68 C and 10 min at 72 C) and these products were digested with 5U of HpaI (New England Biolabs) for 2h at 37 C. The fragments were purified using Qiaquick PCR columns (Qiagen), analyzed on an ABI 3130xL genetic analyzer (Applied Biosystems) with peak positions identified by using a set of X-rhodamine (ROX)-labeled MapMarker1000 molecular weight standards (BioVentures). The raw capillary electrophoresis data was processed using Attagraph software (Attagene).
Take `CCCCNC(=S)NCCCC`: the result was inactive.

For the compound `O=C(OCc1ccccc1)c1ccc(O)cc1`, the result was inactive. For `Cc1ccc2c(c1)CCCN2`, the outcome was inactive. In the case of `Cc1ccc(C)c(OCCCC(C)(C)C(=O)O)c1`, the call was inactive. In the case of `CC(=O)OCCc1ccccc1`, the call was inactive. On to `c1ccc(-c2nc3ccccc3[nH]2)cc1`, for which the result was inactive. As for `O=C(Oc1ccccc1)c1ccccc1C(=O)Oc1ccccc1`, the outcome was inactive. Consider `Cc1c[nH]c(=O)[nH]c1=O`, for which the result was inactive. The same measure for `CCCC(CC)c1ccccc1` (stereo not given): “inactive”; for `CC1C(C)(C)C2=C(C(=O)CCC2)C1(C)C` (stereo not given): “inactive”; for `CCC(C)c1ccccc1` (stereo not given): “inactive”. `COC(Cc1ccccc1)OC`: the call was inactive. With `CC1=CCC2CC1C2(C)C` (stereo not given) the entry was “inactive”. For the compound `CN(C)Cc1cc(CN(C)C)c(O)c(CN(C)C)c1`, the call was inactive. With `CCc1cccc(CC)c1`, the compound was called inactive. Turning to `CC(C)CCCCCOC(=O)CS`, the compound was called inactive. As for `CCCCCC(=O)OCC`, the compound was called inactive. The same measure for `CC(C)=CCCC(C)=CC#N`: “inactive”.

In the case of `Cc1cc(C)n(CO)n1`, the compound was called inactive. The same measure for `Cn1ccnc1`: “inactive”. As for `C1CCSC1`, the compound was called inactive. `O=C1CCCN1C1CCCCC1`: the compound was classed as inactive. Regarding `O=C(O)C(F)(F)C(F)(F)C(F)(F)C(F)(F)C(=O)O`, the compound was called inactive. As to `CC(C)c1cccc(C(C)C)c1N`, the result was inactive.

As for `C=C(C)C1CC=C(C)CC1` (stereo not given), the compound was called inactive. As for `CCCCCOC(=O)CCCCC`, the compound was classed as inactive.

Regarding `c1ccc(Nc2cccc3ccccc23)cc1`, the compound was called inactive. Take `CC(C)(CO)COC(=O)C(C)(C)CO`: the compound was called inactive. Turning to `CCOC(=O)OC(=O)OCC`, the compound was called inactive. For the compound `CCCCCCCCC(CO)CCCCCC` (stereo not given), the result was inactive. The same measure for `Nc1ccnc(=O)[nH]1`: “inactive”.

In the case of `COc1cc(O)c(C(=O)c2ccccc2)cc1S(=O)(=O)O`, the outcome was inactive.

On to `CCCC(C)C(=O)OCC` (stereo not given), for which the outcome was inactive. Take `COc1ccc(C(=O)/C(Br)=C\C(=O)O)cc1`: the compound was called inactive. `O=S(=O)(O)c1ccc(Nc2nc(Nc3ccc(C=Cc4ccc(Nc5nc(Nc6ccc(S(=O)(=O)O)cc6)nc(N(CCO)CCO)n5)cc4S(=O)(=O)O)c(S(=O)(=O)O)c3)nc(N(CCO)CCO)n2)cc1`: the outcome was inactive. For `COc1ccc(C(=O)c2ccccc2)c(O)c1`, the compound was classed as inactive. The same measure for `CC(=O)c1ccc(S(=O)(=O)NC(=O)NC2CCCCC2)cc1`: “inactive”. The same measure for `CCN(CC)c1cccc(C)c1`: “inactive”. Consider `C=C(C)C(=O)OCCOC(=O)C(=C)C`, for which the call was inactive.

`CC(=O)OC1CCCCC1C(C)(C)C` (stereo not given): the call was inactive.
